# Source: PubChem BioAssay
# Only a selection was taken, and hits are over-represented in it overall.
# Tgondii IFNg: inhibitors of Toxoplasma gondii growth with IFN-gamma; Toxoplasma gondii growth in IFN-gamma-treated host cells; active compounds read low; activity change, negative = inhibition, % (concentration not given with the values); 69,000 compounds, 3.8% hits; AID 1259416; in the data active = activity change below about -70%, passing the limit was not always enough;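 also: host cells are HeLa cells infected with Toxoplasma gondii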
# Starred values were filed as active, the others as inactive; ! = a repeat was not active.
SMILES,Tgondii IFNg
c1ccc(Cn2ccnc2)cc1,-2
Cc1nc([C@H]2C[C@@H]3CCN(Cc4c(C)noc4C)C[C@@H]3O2)n[nH]1,4
CN1CCN2CCN(C(=O)c3cccc(=O)[nH]3)CC2C1=O (centres undefined),5
c1cn(CCc2cnc[nH]2)c(-c2ccc3occc3c2)n1,-44
CC1(C)C(=O)[C@@H]2O[C@@H]2[C@@]2(C)C1C[C@@H](O)[C@]1(C)C2CC[C@@]2(C)[C@H](c3ccoc3)OC(=O)C3OC321 (some centres undefined),5
O=c1cccc2n1C[C@@H]1C[C@H]2CN(Cc2cn[nH]c2-c2ccc(F)cc2)C1,2
CN1CCC2OCCCC2(COc2ncccc2F)C1 (centres undefined),-4
COc1ccc2c(c1)C1(CCN(C(=O)c3ccc(F)c4ccccc34)CC1)CC2CC(=O)O (centres undefined),-13
Cc1cnc(C(=O)N2C[C@H]3CN(Cc4cccnc4)C[C@@H]3C2)cn1,-5
Cn1ccnc1-c1ccc(N2C[C@@H]3C[C@@H](C2)c2cccc(=O)n2C3)nn1,-1
C/C(=C\c1csc(C)n1)[C@@H]1C[C@@H]2O[C@@H]2CCC[C@H](C)[C@H](O)[C@@H](C)C(=O)C(C)(C)[C@@H](O)CC(=O)O1,-68
CC(C)(C)NCC(O)c1ccc(O)cc1Cl (centres undefined),-11
COc1ccc(OC)c(NC(=O)c2cc3cccnc3n(Cc3ccccc3)c2=O)c1,25
CC(=O)OC1CN2CCC1CC2 (centres undefined),12
Nc1nonc1CC(=O)N1CCCCC1CN1CCCCC1 (centres undefined),29
O=C(Nc1ccc(CC(=O)N2CCN3CCNC(=O)C3C2)cc1)C1CC1 (centres undefined),4
COc1ccccc1CNC(=O)c1cc2cccnc2n(Cc2ccc(F)cc2)c1=O,92
Cc1cccc(CN2C(=O)CC[C@@H]3[C@@H]2CCN3Cc2ccoc2)n1,-6
Cc1ncc(CN2CC[C@@H]3OCCN(Cc4ccncc4)[C@@H]3C2)[nH]1,-30
CCN1C[C@H]2[C@H](OC)CCN(S(=O)(=O)c3cccnc3)[C@H]2C1,94
NC(=O)C[S@@](=O)C(c1ccccc1)c1ccccc1,9
O=C(NCc1ccccc1Cl)c1cc2cccnc2n(Cc2ccccc2)c1=O,-3
CN(CCc1ccccc1)C1CCCN(C(=O)Cc2c[nH]c(=O)n(C)c2=O)C1 (centres undefined),2
CN1CCO[C@]2(CCC[C@H]2COc2cccnc2)C1,-17
O=C(NCc1ccc(Cl)cc1)c1c(O)c2cccnc2n(Cc2ccccc2)c1=O,-98*
SMILES,Tgondii IFNg
CCN1CCN(C)C2(CCN(c3cccnc3)CC2)C1=O,-26
COCCN1CCc2c(CNc3ncccn3)cncc2C1,11
Cn1ccnc1C1(O)CCCC2CNCC21 (centres undefined),29
Cc1ccccc1CNC(=O)c1c(O)c2cccnc2n(Cc2ccccc2)c1=O,-119*
COCCN1CCOCC12CCN(C(=O)c1conc1C)CC2,-24
CC(=O)O[C@@]12CO[C@@H]1C[C@H](O)[C@@]1(C)C(=O)[C@H](O)C3=C(C)[C@@H](O)C[C@@](O)([C@@H](OC(=O)c4ccccc4)[C@H]21)C3(C)C,-76*!
COc1ccc(/C=C2\CCCN=C2c2cccnc2)c(OC)c1,-9
Cc1ncc(CNC(=O)N(CCCl)[NH2+][O-])c(N)n1,-56
CCSc1nc(CC(=O)N2CCN3CCNC(=O)C3C2)cs1 (centres undefined),129
CCc1ccc(CN2CCC3(CCNCC3)C2)nc1,38
CC(C)CNC(=O)c1cc2cccnc2n(Cc2ccccc2)c1=O,-94*
CC(C)N1CCO[C@H]2CN(C(=O)N(C)C)C[C@@H]21,24
O=C1C2(c3ccccc3)CN3CCN(C2)CC1(c1ccccc1)C3,-4
CO[C@@H]1C(O)[C@H](O[C@H]2CC[C@@]3(C=O)[C@H](CC[C@@H]4[C@@H]3CC[C@]3(C)[C@@H](C5=CC(=O)OC5)CC[C@]43O)C2)OC(C)[C@@H]1O (some centres undefined),-75*
CCCCCCC(C)(C)c1ccc(C2CC(O)CCC2CCCO)c(O)c1 (centres undefined),-79*
Cc1ccc(C)c(NC(=O)c2c(O)c3cccnc3n(Cc3ccccc3)c2=O)c1,79
COc1cc(C)c(-c2nccn2C(C)c2ccc(C)nc2)cc1C (centres undefined),-14
N#Cc1ccccc1NC(=O)c1cc2cccnc2n(Cc2ccccc2)c1=O,57
COCCNC(=O)[C@@H]1CCO[C@@H]2CCN(Cc3cc(C)on3)C[C@H]21,-21
CCn1cc(C(=O)c2ccc(F)cc2)c2ccnc(Cl)c21,-66
CN(C)c1ncc2c(c1C(=O)O)CCN(S(=O)(=O)C1CC1)C2,1
COc1ccc(CCNC(=O)c2cc3cccnc3n(Cc3ccccc3)c2=O)cc1OC,15
CCN(CC)Cc1ccc(C(=O)N(C)c2nc3c(s2)C2CCC(C3)N2C)o1 (centres undefined),-10
